Data taken from PubChem BioAssay (Tox21).
Results filed as inconclusive are left out. A number with no mark means an inactive call. The source made the active and inactive calls. Unless noted, the call rests on the fitted dose curve; in most records, active means well fitted cell-killing curve with a large enough effect in the repeat runs (not every such curve was filed as active); inconclusive means weak or mixed curves, or effect the other way; inactive means no such curve, though single readings can be large or run the other way.

Molecular target: Bile acid receptor (Homo sapiens) (UniProt Q96RI1)
Test: qHTS assay to identify small molecule agonists of the farnesoid-X-receptor (FXR) signaling pathway (AID 743220; active means well fitted activation curve with a large enough effect in the signal ratio in the repeat runs, not every such curve was filed as active; the % refers to the signal ratio)
Conditions: HEK293T FXR-UAS-bla, beta-lactamase FRET ratio, 16 h; series mostly up to 62.6 µM; activation: at the top concentration
Procedure, shortened: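 Beta-lactamase reporter under UAS control in GeneBLAzer FXR HEK 293T cells (5000/well) measured with LiveBLAzer FRET substrate after 2 h at room temperature. Compound exposure lasted 16 h at 37C.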
On the % scale 0 is the no-effect control and ±100 the full control effect.

Sequence of Bile acid receptor (Homo sapiens) (Q96RI1 whole entry, looked up): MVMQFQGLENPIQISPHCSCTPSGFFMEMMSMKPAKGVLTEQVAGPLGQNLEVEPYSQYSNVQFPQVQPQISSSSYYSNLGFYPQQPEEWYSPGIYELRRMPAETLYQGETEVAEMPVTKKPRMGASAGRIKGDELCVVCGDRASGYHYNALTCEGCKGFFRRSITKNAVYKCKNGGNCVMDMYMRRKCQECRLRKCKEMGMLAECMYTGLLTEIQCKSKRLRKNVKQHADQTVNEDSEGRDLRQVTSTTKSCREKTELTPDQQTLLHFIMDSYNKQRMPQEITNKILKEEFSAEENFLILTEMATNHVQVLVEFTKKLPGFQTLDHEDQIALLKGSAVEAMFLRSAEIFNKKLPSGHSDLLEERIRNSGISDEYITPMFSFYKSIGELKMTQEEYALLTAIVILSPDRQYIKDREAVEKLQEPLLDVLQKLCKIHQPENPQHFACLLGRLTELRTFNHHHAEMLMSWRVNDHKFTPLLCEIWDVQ

| Compound | activation |
| --- | --- |
| OCCc1ccncc1 | -0.76% |
| C=C(C)C(=O)OCCCCCCCCCCOC(=O)C(=C)C | 2.22% |
| C[C@H](CN1CCCC1)C(=O)c1ccc(C(F)(F)F)cc1 | -1.57% |
| CC(C)NC(=O)c1ccccc1N | -0.114% |
| CC(COc1ccccc1)NC(C)C(O)c1ccc(O)cc1 (stereo not drawn) | 3.21% |
| CCOC(OCC)OCC | -2.21% |
| COC(=O)/C=C/C(C)=C\C=C\C(C)=C\C=C\C=C(C)\C=C\C=C(C)\C=C\C(=O)O | 1.14% |
| CCCC(=O)OCc1ccccc1 | 0.282% |
| CC(CC(C#N)(c1ccccc1)C(C)C)N(C)C (stereo not drawn) | -2.06% |
| CCCCOC(=O)C(C)Oc1ccc(Oc2ccc(C(F)(F)F)cn2)cc1 (stereo not drawn) | -0.683% |
| CCOc1cc(OCC)c(C(C)=O)cc1OCC | -0.786% |
| CC(C)=CCC/C(C)=C/C=N/O | -2.34% |

Test system: not listed separately
Test: qHTS assay to identify small molecule antagonists of the farnesoid-X-receptor (FXR) signaling pathway - cell viability counter screen (AID 743221); further: nearly all actives have a fitted effect of over 50% in size; further: potency means the concentration at half of the fitted maximal effect
Conditions: FXR-bla HEK293T viability, CellTiter-Glo luminescence, 16 h; series mostly up to 62.6 µM; activity change, negative = cytotoxicity: at the top concentration
Procedure, shortened: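 Compound effects on cell number were measured as CellTiter-Glo luminescence in HEK 293T cells expressing FXR-UAS-bla, after 16 h at 37 C with 50 uM CDCA (final).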

| Compound | activity change, negative = cytotoxicity | Potency |
| --- | --- | --- |
| Cc1nc(C)c(C)nc1C | 7.26% |  |
| Cc1ccc(S(=O)(=O)NC(=O)NC2CCCC2)cc1 | 16.2% |  |
| OCCc1ccncc1 | -13.6% |  |
| C=C(C)C(=O)OCCCCCCCCCCOC(=O)C(=C)C | -11.4% |  |
| CCC1=C(C)CN(C(=O)NCCc2ccc(S(=O)(=O)NC(=O)NC3CCC(C)CC3)cc2)C1=O (stereo not drawn) | -2.49% |  |
| Cc1ccc(Cl)c(OCC(O)CNC(C)(C)C)c1 (stereo not drawn) | -1.19% |  |
| O=C(C1CCCCC1)N1CC(=O)N2CCCc3ccccc3C2C1 (stereo not drawn) | 9.55% |  |
| N#CCCCC(C#N)CCC#N (stereo not drawn) | 7.79% |  |
| Clc1nc2ccccc2nc1Cl | 4.43% [at 81.1 µM] |  |
| CC(C)NC(=O)c1ccccc1N | -0.43% |  |
| CCCc1nc(C)c2c(=O)[nH]c(-c3cc(S(=O)(=O)N4CCN(CC)CC4)ccc3OCC)nn12 | -1.89% |  |
| Cc1cccc(C)c1NC(=O)CN1CCCC1 | 5.89% |  |
| CC(COc1ccccc1)NC(C)C(O)c1ccc(O)cc1 (stereo not drawn) | -18.4% |  |
| NCCOCCOCCN |  | 19.5 µM (active) |
| C=CC(=O)OCCCCCCCCCC | -2.54% |  |
| Nc1ccc(F)cc1F | 3.32% [at 81.1 µM] |  |

| Compound | activity change, negative = cytotoxicity | Potency |
| --- | --- | --- |
| O=c1[nH]nc(-c2ccc([N+](=O)[O-])o2)o1 | -4.74% |  |
| CCN(CC)CC(=O)OCC(=O)[C@@]1(O)CC[C@H]2[C@@H]3CCC4=CC(=O)CC[C@]4(C)[C@H]3[C@@H](O)C[C@@]21C | 4.09% |  |
| CCOC(OCC)OCC | 1.64% |  |
| Cc1ccc2ccccc2c1[N+](=O)[O-] | -0.64% |  |
| C=CC(C)CCC=C(C)C (stereo not drawn) | 3.62% |  |
| COC(=O)/C=C/C(C)=C\C=C\C(C)=C\C=C\C=C(C)\C=C\C=C(C)\C=C\C(=O)O | 11.2% |  |
| CCCC(=O)OCc1ccccc1 | -3.5% |  |
| c1ccc(CCNc2nc(-c3ccccc3)cs2)cc1 | -2.07% |  |
| N#Cc1ccc(CC(=O)c2cccc(C(F)(F)F)c2)cc1 | 4% |  |
| CC(CC(C#N)(c1ccccc1)C(C)C)N(C)C (stereo not drawn) | -12.6% |  |
| O=C(NC1CCN(CCc2c[nH]c3ccccc23)CC1)c1ccccc1 | -2.59% |  |
| CCCCOC(=O)C(C)Oc1ccc(Oc2ccc(C(F)(F)F)cn2)cc1 (stereo not drawn) | 6.4% |  |
| CCOc1cc(OCC)c(C(C)=O)cc1OCC | -1.08% |  |
| OCCOc1cccc(OCCO)c1 | 7.25% |  |
| CC(C)=CCC/C(C)=C/C=N/O | -13.8% |  |

Molecular target: Vitamin D3 receptor (Homo sapiens) (UniProt P11473)
Test: qHTS assay to identify small molecule agonists of the vitamin D receptor (VDR) signaling pathway (AID 743222; calls by dose curve)
Conditions: HEK293T VDR-UAS-bla, beta-lactamase FRET ratio, 16 h; series mostly up to 63.5 µM; activation: at the top concentration
Procedure, shortened: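 VDR-bla cells were plated 4 h at 37C/5% CO2, then exposed to compounds in DMSO for 16 h. After LiveBLAzer B/G FRET substrate addition and 2 h at room temperature, beta-lactamase reporter fluorescence was read.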

Sequence of Vitamin D3 receptor (Homo sapiens) (P11473 whole entry, looked up): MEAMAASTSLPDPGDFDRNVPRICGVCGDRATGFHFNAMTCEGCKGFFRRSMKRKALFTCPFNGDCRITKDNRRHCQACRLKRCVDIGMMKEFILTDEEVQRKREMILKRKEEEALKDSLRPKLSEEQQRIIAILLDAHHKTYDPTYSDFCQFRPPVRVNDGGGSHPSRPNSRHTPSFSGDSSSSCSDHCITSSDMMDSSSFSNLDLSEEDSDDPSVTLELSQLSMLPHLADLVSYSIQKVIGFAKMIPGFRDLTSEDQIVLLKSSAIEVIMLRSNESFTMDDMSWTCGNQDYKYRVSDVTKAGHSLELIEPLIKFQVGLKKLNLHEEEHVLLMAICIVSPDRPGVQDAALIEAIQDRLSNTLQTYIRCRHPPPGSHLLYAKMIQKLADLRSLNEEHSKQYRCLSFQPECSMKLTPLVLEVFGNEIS

| Compound | activation |
| --- | --- |
| Cc1nc(C)c(C)nc1C | -7.06% |
| Cc1ccc(S(=O)(=O)NC(=O)NC2CCCC2)cc1 | 0.744% |
| C=C(C)C(=O)OCCCCCCCCCCOC(=O)C(=C)C | -3.05% |
| C[C@H](CN1CCCC1)C(=O)c1ccc(C(F)(F)F)cc1 | -3.64% |
| Clc1nc2ccccc2nc1Cl | 4.81% [at 81.1 µM] |
| CC(C)NC(=O)c1ccccc1N | 4.02% |
| CCCc1nc(C)c2c(=O)[nH]c(-c3cc(S(=O)(=O)N4CCN(CC)CC4)ccc3OCC)nn12 | -6.38% |
| Cc1cccc(C)c1NC(=O)CN1CCCC1 | 6.12% |
| CC(COc1ccccc1)NC(C)C(O)c1ccc(O)cc1 (stereo not drawn) | -7.62% |
| NCCOCCOCCN | -13.8% |
| C=CC(=O)OCCCCCCCCCC | 7.87% |
| Nc1ccc(F)cc1F | -0.815% [at 81.1 µM] |
| O=c1[nH]nc(-c2ccc([N+](=O)[O-])o2)o1 | -2.59% |
| CCN(CC)CC(=O)OCC(=O)[C@@]1(O)CC[C@H]2[C@@H]3CCC4=CC(=O)CC[C@]4(C)[C@H]3[C@@H](O)C[C@@]21C | -3.65% |
| CCOC(OCC)OCC | 7.92% |
| COC(=O)/C=C/C(C)=C\C=C\C(C)=C\C=C\C=C(C)\C=C\C=C(C)\C=C\C(=O)O | -11.1% |
| CCCC(=O)OCc1ccccc1 | 2.06% |
| c1ccc(CCNc2nc(-c3ccccc3)cs2)cc1 | 5.18% |
| O=C(OC1C[C@H]2CC[C@@H](C1)[N+]21CCCC1)C(O)(c1ccccc1)c1ccccc1 (stereo partly drawn) | 2.9% |
| N#Cc1ccc(CC(=O)c2cccc(C(F)(F)F)c2)cc1 | 0.0826% |
| CC1(C)C(=O)NC(=O)N1CO | 1.3% |
| CCOc1cc(OCC)c(C(C)=O)cc1OCC | -12.1% |
| OCCOc1cccc(OCCO)c1 | -2.1% |
| CC(C)=CCC/C(C)=C/C=N/O | -6.96% |

Molecular target: Vitamin D3 receptor (Homo sapiens) (UniProt P11473)
Test: qHTS assay to identify small molecule antagonists of the vitamin D receptor (VDR) signaling pathway (AID 743223; active means well fitted inhibition curve with a large enough effect in the signal ratio in the repeat runs, not every such curve was filed as active; the % refers to the signal ratio)
Conditions: VDR-UAS-bla HEK293T, beta-lactamase FRET ratio, 16 h; series mostly up to 61 µM; activity change, negative = inhibition: at the top concentration
Procedure, shortened: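 Beta-lactamase activity in VDR-bla cells is measured by FRET substrate fluorescence (2 h, room temperature) after cells spend 16 h at 37C with test compound and 3 nM final 1alpha,25-dihydroxyvitamin D3.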

| Compound | activity change, negative = inhibition |
| --- | --- |
| Cc1ccc(S(=O)(=O)NC(=O)NC2CCCC2)cc1 | 6.27% |
| C=C(C)C(=O)OCCCCCCCCCCOC(=O)C(=C)C | 13.3% |
| CCC1=C(C)CN(C(=O)NCCc2ccc(S(=O)(=O)NC(=O)NC3CCC(C)CC3)cc2)C1=O (stereo not drawn) | 4.21% |
| Cc1ccc(Cl)c(OCC(O)CNC(C)(C)C)c1 (stereo not drawn) | 0.562% |
| Clc1nc2ccccc2nc1Cl | -2.87% [at 78.8 µM] |
| CC(C)NC(=O)c1ccccc1N | 4.69% |
| CCCc1nc(C)c2c(=O)[nH]c(-c3cc(S(=O)(=O)N4CCN(CC)CC4)ccc3OCC)nn12 | -8.67% |
| C=CC(=O)OCCCCCCCCCC | 16.2% |
| Nc1ccc(F)cc1F | -4.4% [at 78.8 µM] |
| O=c1[nH]nc(-c2ccc([N+](=O)[O-])o2)o1 | 13.5% |
| CCOC(OCC)OCC | -1.9% |
| Cc1ccc2ccccc2c1[N+](=O)[O-] | 9.01% |
| COC(=O)/C=C/C(C)=C\C=C\C(C)=C\C=C\C=C(C)\C=C\C=C(C)\C=C\C(=O)O | 22.2% |
| CO[C@@H]1COCC[C@@H]1N[C@@H]1CC[C@@](C(=O)N2CCc3ncc(C(F)(F)F)cc3C2)(C(C)C)C1 | -10.1% |
| c1ccc(CCNc2nc(-c3ccccc3)cs2)cc1 | -10.4% |
| C[C@]12CCC(=O)C=C1[C@@H]1C[C@@H]1[C@H]1[C@@H]3[C@@H]4C[C@@H]4[C@@]4(CCC(=O)O4)[C@@]3(C)CC[C@@H]12 | 5.28% |
| CCCCOC(=O)C(C)Oc1ccc(Oc2ccc(C(F)(F)F)cn2)cc1 (stereo not drawn) | -11.1% |
| O=C(N[C@@H](Cc1ccccc1)[C@@H](O)C(=O)N1C[C@@H](O)[C@@H](O)C1)c1cc2cc(Cl)ccc2[nH]1 | 1.08% |
| CC1(C)C(=O)NC(=O)N1CO | -5.16% |
| CCOc1cc(OCC)c(C(C)=O)cc1OCC | 10.3% |
| CC(C)=CCC/C(C)=C/C=N/O | 0.375% |
